# High-throughput results deposited in PubChem BioAssay by National Center for Advancing Translational Sciences (NCATS).
# Compounds with a hit are over-represented: about 3.6% of the library has one in this group of screens.
# LDHA inh: qHTS assay for inhibitors of human lactate dehydrogenase. L-lactate dehydrogenase A chain (Homo sapiens), P00338. purified LDHA, NADH/diaphorase-resazurin fluorescence; active compounds read low. activity change, % (values are at about 110 or 230 µM). 0.15% of 480,000 active; in the data active = activity change below about -30%;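 also: plate controls were DMSO wells for no effect and wells without enzyme for full effect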
#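 Enzyme activity of human lactate dehydrogenase 5 (2 nM; 0.06 mM NADH, 0.2 mM pyruvate, 5 min, RT) is measured via a resazurin/diaphorase fluorescence readout of residual NADH.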
# D1 potentiator: Potentiators of Human D1 Dopamine Receptor: qHTS. potentiation, % at 10 µM. HEK293 TREx D1 cells, calcium flux, dopamine EC20 potentiation. 0.036% of 360,000 active. D(1A) dopamine receptor (Homo sapiens), P21728; in the data active = potentiation above about 30%; also: 0% is about no effect
# Target sequence (P21728 whole entry, looked up): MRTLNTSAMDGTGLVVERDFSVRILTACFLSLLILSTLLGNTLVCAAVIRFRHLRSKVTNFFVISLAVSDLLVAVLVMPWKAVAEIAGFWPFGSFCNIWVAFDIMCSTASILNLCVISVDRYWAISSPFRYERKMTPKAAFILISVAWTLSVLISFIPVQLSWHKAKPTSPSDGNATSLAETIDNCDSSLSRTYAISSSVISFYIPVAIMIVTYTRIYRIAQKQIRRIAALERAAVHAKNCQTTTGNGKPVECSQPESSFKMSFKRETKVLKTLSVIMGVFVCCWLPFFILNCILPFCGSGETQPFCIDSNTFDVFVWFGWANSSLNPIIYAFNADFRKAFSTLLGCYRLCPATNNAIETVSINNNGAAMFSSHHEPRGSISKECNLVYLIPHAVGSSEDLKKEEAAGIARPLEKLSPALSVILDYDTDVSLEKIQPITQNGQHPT
# TRHR PAM: qHTS for Small Molecule Agonists and Allosteric Enhancers of Human TRH Receptor: Primary Screen for Enhancers. AID 493056, 2011. Thyrotropin-releasing hormone receptor (Homo sapiens), P34981. TRHR cells, fluo-8 calcium fluorescence, EC20 TRH enhancement. enhancement, % at 2 µM. 0.66% of 360,000 active; in the data active = enhancement above about 30%; also: 0% is about no effect
#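 Enhancer read-out: after compound pinning and an initial kinetic agonist-mode read, an EC20 of TRH (10 nM final) was injected and fluo-8 calcium signal (Ex 480/Em 530) followed at 1 s/cycle for 100 cycles in TRHR-expressing cells.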
# D1 agonist: Allosteric Agonists of the Human D1 Dopamine Receptor: qHTS; HEK293 T-REx D1 cells, calcium flux, agonist mode; activation, % at 2 µM; 1% of 360,000 active; AID 504660, 2011; also: 0% is about no effect
#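 Agonism was scored from calcium flux recorded over 180 s (1 read/s) after pintool compound addition, following a 10-cycle baseline. Cells were inducible force-coupled HEK293 TREx D1, plated overnight at 30 C and loaded with no-wash calcium dye.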
# TRHR ag: qHTS for Small Molecule Agonists and Allosteric Enhancers of Human TRH Receptor: Primary Screen for Agonists. Thyrotropin-releasing hormone receptor (Homo sapiens), P34981. TRHR cells, calcium flux fluo-8, FDSS agonist mode. activation, % at 2 µM. 0.18% of 360,000 active. AID 493084, 2011; also: 0% is about no effect
#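 Steps: seed TRHR cells overnight; add fluo-8 no-wash Ca dye, RT 30 min–1.5 h; record 10 s baseline; pin-transfer compounds; monitor fluorescence 1 cycle/s for the agonist window. Calcium increases flag candidate agonists.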
# D1 antag: Antagonist of Human D 1 Dopamine Receptor: qHTS. HEK293 TREx D1 cells, calcium flux, dopamine EC80; active compounds read low. 3.2% of 360,000 active. D(1A) dopamine receptor (Homo sapiens), P21728. activity change, negative = inhibition, % at 10 µM; in the data active = activity change below about -30%; also: % is scaled to controls: 0 for no effect and ±100 for the full control effect
#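 Antagonism measured as reduced calcium response to an EC80 dopamine addition following 180 s compound pre-read; cells were inducible HEK293 Trex D1 plated overnight at 30 C, read kinetically at 1 cycle/sec.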
# * marks the source's active call; other numbers are inactive results; · = no result given. Rule as the data show it, unless noted: active = activation above about 30%; inactive = the rest.
SMILES,LDHA inh,D1 potentiator,TRHR PAM,D1 agonist,TRHR ag,D1 antag
COc1ccc(C2=NCCc3cc(OC)c(OC)cc32)cc1,1,-12,3,3,0,-61*
CCOc1ccc2oc(=O)c(-c3ccccc3)c(C)c2c1,-5,·,·,·,·,·
COc1ccc(OC)c(NC(=O)COC(=O)c2ccc(-n3cnnn3)cc2)c1,-1,-1,-2,2,0,0
Cc1ccc(C(=O)NC(=S)Nc2ccc(CN3CCCCC3)cc2)c(C)c1,-2,-11,-5,12,0,-42*
Nc1nc(CSc2ccc(Cl)cc2)nc(N2CCCCC2)n1,5,3,2,3,0,0
COc1ccc(CN(C)C(=O)c2ccc(OCC(=O)Nc3cccc(C(F)(F)F)c3)c(OC)c2)c(OC)c1,4,-5,7,7,-1,-13
CNC(=S)SCCOc1ccc(C)cc1,2,-7,2,2,0,-91*
NC(=O)NCc1ccccc1Cl,-11,-3,-3,1,1,-38*
CCOC(=O)C1CCN(C(=O)c2ccc(CNS(=O)(=O)c3ccc(C)cc3)cc2)CC1,-3,-4,4,0,-1,-37*
Clc1ccc2c(N3CCOCC3)ccnc2c1,-6,-2,-1,3,1,-3
CCOc1ccc2c(c1)cc(C(=O)NCc1cccc(OC)c1)n2C,-1,·,·,·,·,·
COc1ccc(-c2cc(=O)n3[nH]c(C)c(-c4ccccc4)c3n2)cc1OC,-7,·,·,·,·,·
CC(=O)c1ccc(OCCCN2CCCCC2)cc1,-32*,-3,0,6,1,-10
O=Cc1ccccc1-c1ccccc1C(=O)O,14,·,·,·,·,·
N#C/C(=C/c1ccc(C(F)(F)F)cc1)C(=O)Nc1ccccc1Oc1ccccc1,-3,·,·,·,·,·
N=C(N)Cc1ccccc1Sc1ccccc1,-3,-8,-7,5,2,-49*
CCOC(=O)c1sc2cc([N+](=O)[O-])cc(SCC(C)C)c2c1N,1,-4,-1,55*,14,18
CCCCCCCCCCOC(=O)Nc1ccc(C)cc1,0,·,·,·,·,·
O=C(Nc1ccccc1C(=O)NCCN1CCOCC1)c1ccc(Cl)cc1Cl,-1,-7,5,0,0,-31*
Cc1cccc(-c2nsc(SCC(=O)N3CCCC3)n2)c1,-7,-1,-9,5,0,-37*
COc1cc(C(=O)Nc2ccccc2-c2nc(-c3ccccc3)no2)cc(OC)c1OC,9,-5,6,1,50*,-12
O=[S+]([O-])(c1ccc2c(c1)OCCO2)N1CCN([S+](=O)([O-])c2c(O)cc(F)cc2F)CC1,0,-10,-6,-1,2,-48*
CCC(Sc1nc2cc(OC)c(OC)cc2c(=O)n1CCc1ccc(OC)c(OC)c1)C(=O)NCCOC (stereo not given),-6,-7,-3,0,0,-30*
COCCn1nc2cc(C(=O)NCC34CC5CC(CC(C5)C3)C4)ccc2c1OC,-1,6,0,0,-1,-32*
CCCCCCCOc1ccc(-c2ccc(C(=O)O)cc2)cc1,-15,·,·,·,·,·
SMILES,LDHA inh,D1 potentiator,TRHR PAM,D1 agonist,TRHR ag,D1 antag
COc1ccccc1C(=O)Nc1cnc2sc3c(n2c1=O)CCCC3,9,·,·,·,·,·
CCCc1nc2ccccc2n1CCOC,-4,-4,-3,0,0,3
COc1ccc(NC(=O)CN2CCN(C(=O)c3ccco3)CC2)c(OC)c1,-13,-3,9,4,0,3
CC1CN(c2ccc([N+](=O)[O-])nc2)CC(C)O1 (stereo not given),2,-4,0,1,0,-35*
Cc1cccc(NC(=O)CCS(=O)(=O)c2ccc3c(c2)n(C)c(=O)c(=O)n3C)c1C,-1,0,-5,-3,-1,-1
Cc1ccc(S(=O)(=O)Nc2ccc(NC(=O)Nc3cccc(C(F)(F)F)c3)cc2)cc1,-5,-8,8,3,0,-1
O=S(=O)(NCc1ccccc1Cn1cccn1)N1CCOCC1,-2,·,·,·,·,·
CCCNC(=O)C(C)NC(=O)CSc1ccc(NC(C)=O)cc1 (stereo not given),3,·,·,·,·,·
CN(C(=O)c1ccc(Oc2ccc([N+](=O)[O-])cc2)cc1)C1CCCCC1,1,-3,-14,11,0,-35*
O=S(=O)(Nc1ccc(-c2ccc(N3CCOCC3)nn2)cc1)c1cccc(F)c1,0,·,·,·,·,·
Cc1ccccc1NC(=O)c1ccc(NS(=O)(=O)c2cc(C(C)(C)C)cc(C)c2C)cc1,-4,-5,0,0,0,-85*
COc1ccccc1S(=O)(=O)Cc1ccc(C(=O)NCC2CCCO2)o1 (stereo not given),-7,2,-2,1,0,-36*
COCCCn1c(SCC(=O)NCc2ccccc2)nc2c(sc3ccccc32)c1=O,-3,-3,-3,6,0,-39*
Cc1ccc(C(=O)O/N=C/c2ccc3c(c2)OCO3)cc1,-3,-10,6,6,1,-67*
CCN1C(=O)/C(=C/C=C2/Sc3ccccc3N2CCO)SC1=S,-5,2,8,32*,8,7
Cc1ccc(C(=O)OC(C)C(=O)NC2CCCCC2C)s1 (stereo not given),-4,·,4,3,0,3
Cc1ccccc1NC(=O)CSC1=C(C#N)C(c2ccccc2C)C2=C(CCCC2=O)N1 (stereo not given),-13,·,·,·,·,·
CCSc1ncc(/C=N/Nc2ccc([N+](=O)[O-])cc2)n1C,-1,-4,4,37*,23,-5
CC(Sc1nc(-c2ccccc2)cs1)C(=O)NC1(C#N)CCCCC1 (stereo not given),6,·,·,·,·,·
CCCOC(=O)c1ccc(NC(=O)NC(c2ccccc2F)c2nccn2C)cc1 (stereo not given),-2,·,·,·,·,·
CCOC(=O)c1c(CSC(=N)N)n(C)c2cc(Br)c(OC(C)=O)cc12,1,-11,3,2,0,6
COc1ccc(CCN(C)Cc2ccc(OC)c(OCc3ccccc3)c2)cc1OC,-18,-5,-2,8,0,-16
N#C/C(=C\c1ccc(N2CCOCC2)c([N+](=O)[O-])c1)c1nc2ccccc2[nH]1,-11,-7,-5,1,0,-26
CCOc1cc(C2NC(=O)N(C)C(C)=C2C(=O)OC2CCCC2)cc(Br)c1O (stereo not given),-8,·,·,·,·,·
CCCCOc1ccc(C(=O)NCC(=O)N2CC(C)OC(C)C2)cc1 (stereo not given),-3,1,-1,3,0,-2
